Most compounds without a hit are left out; they make up all but 19% or so of the library.
DT40 TDP1 no CPT: qHTS for Inhibitors of human tyrosyl-DNA phosphodiesterase 1 (TDP1): qHTS in cells in absence of CPT; DT40 Tdp1-/- hTDP1 cells, no CPT, ATP luminescence, 48 h; Potency, µM (doses to about 46.2 µM), for inactives: at the top dose activity change, negative = growth inhibition, actives largely listed as inhibitors; 15% of 420,000 active; further: potency means the concentration at half of the fitted maximal effect; nearly all actives have a fitted effect of over 55% in size
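No-CPT arm: Tdp1-/-;hTDP1 DT40 cells (400/well) plus compounds, incubated ≥48 hr at 37 °C. Readout CellTiter-Glo luminescence.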
HT1080 IDH1KD tx: kills HT-1080 cells with IDH1 knockdown; HT-1080 IDH1 knockdown viability, ATP luminescence, 48 h; Potency, µM (highest dose often 46.1 µM), for inactives: top-dose activity, negative = toxicity, hits mostly cytotoxic; 2% of 360,000 active;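 further: potency means the concentration at half of the fitted maximal effect; 0% = DMSO wells and -100% = cell-free medium wells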
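IDH1KD HT-1080 cells, 750/well, RPMI + 5% FBS; compound pinned after 2 h settling; 48 h, 37 °C; CellTiter-Glo luminescence; % activity normalised to DMSO and no-cell wells; curves fitted, classed by r2 and efficacy.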
ELG1 DNA repair: ELG1-dependent DNA repair inhibition | Potency, µM (top dose mostly 46.1 µM), for the others: top-dose activity change, negative = inhibition, most hits filed as inhibitors | HEK293T ELG1-luciferase reporter, luminescence, 16 h; DNA damage induced by 5-fluorouridine | 2.3% of 330,000 active | AID 504467; further: potency means the concentration at half of the fitted maximal effect; nearly all actives have a fitted effect of over 55% in size
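HEK293T cells expressing luciferase-tagged ELG1 (2,000/well) received 5-Fluorouridine plus compound or DMSO for 16 hr at 37 °C. Luciferase was read by ONE-Glo luminescence after 30 min at room temperature.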
DT40 TDP1 CPT: DT40-hTDP1 cell growth loss with CPT; chicken DT40 Tdp1-/-;hTDP1 cells + 20 nM CPT, ATP luminescence, 48 h; Potency, µM (series often up to 46.2 µM), without a hit: at the highest dose activity change, negative = growth inhibition, most hits filed as inhibitors; 12% of 420,000 active; AID 686979; further: potency means the concentration at half of the fitted maximal effect; nearly all actives have a fitted effect of over 55% in size
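Chicken DT40 Tdp1-/- cells complemented with human TDP1, 400 cells/well, exposed to compounds plus 20 nM camptothecin for at least 48 h at 37 C; viability read as ATP content by CellTiter-Glo luminescence.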
HT1080-NT tox: kills 2HG-producing HT-1080-NT fibrosarcoma cells | HT-1080-NT fibrosarcoma viability, CellTiter-Glo ATP luminescence, 48 h | Potency, µM (doses to about 46.1 µM), for the others: at the top dose activity, negative = less viability, most hits filed as cytotoxic | 1.6% of 360,000 active | AID 686970;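 further: NT is the 2HG producing partner of a matched IDH1 knockdown line; potency means the concentration at half of the fitted maximal effect; 0% = DMSO-treated cells and -100% = media-only wells without cells; nearly all actives have a fitted effect of over 55% in size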
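Toxicity toward the 2HG-producing NT line was scored as %Activity, normalised to DMSO and no-cell wells, from CellTiter-Glo luminescence after 48 hours' treatment.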
IL1B secr inh: inflammasome signaling inhibition, IL-1 beta readout | 4.7% of 360,000 active | activity change, % at 57.5 µM | THP-1 LPS/ATP IL-1B secretion, AlphaLISA, 16 h; active compounds read low | AID 743279; in the data active means activity change below about -50%; inconclusive means mostly about -30% to -49%
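Secreted IL-1B measured by AlphaLISA bead assay after 16 h compound exposure of THP-1 cells; compounds (final up to 57.5 uM) added 1 h before LPS (250 ng/mL) and ATP (1.25 mM) stimulation; lower signal means less secretion.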
An asterisk follows results filed as active; ? = inconclusive; . = not tested or not shown. Unless noted, the call rests on the fitted dose curve; in most records, active means well fitted curve in the direction sought with a large enough effect; inconclusive means small, poorly fitted or top-dose-only effect, or another doubt; inactive means no such curve, though single readings can be large; an effect the other way counts as inactive or inconclusive. Unless noted, on the % scale 0 is the no-effect control and ±100 the full control effect.

SMILES | DT40 TDP1 no CPT | HT1080 IDH1KD tx | ELG1 DNA repair | DT40 TDP1 CPT | HT1080-NT tox | IL1B secr inh
CC(=O)Nc1ccc(-c2ccnc3c2CC(C(=O)Nc2cccnc2)O3)cc1 (stereo not drawn) | 3.66µM* | 13µM* | . | 5.17µM* | 13µM* | -7.8
CC[C@]12c3[nH]c4cc(CCC(=O)N(C)C)ccc4c3CCN1C(=O)[C@@H](CC(=O)NCC13CC4CC(CC(C4)C1)C3)C[C@@H]2C(=O)N1CCN(C(=O)c2ccco2)CC1 | 16.4µM* | ? | 29.5% | ? | -25.3% | 6.2
COCCNc1nc(-c2ccc(Cl)cc2C)c2sccc2n1 | ? | -4.2% | . | ? | ? | -14.4
CCC(=O)Nc1ccc(C(=O)NNC(=O)C2CCCCC2)cc1 | 18.4% | 5.2% | 7.2% | 5.9% | 3.2% | 7.2
CCOC(=O)N1CCN(C(=O)/C=C/c2ccc([N+](=O)[O-])cc2)CC1 | -21.1% | -0.2% | 4.9% | -6.3% | 0.9% | -6.5
CC(Cc1ccccc1)=NNc1ccc([N+](=O)[O-])cc1[N+](=O)[O-] | 7.31µM* | -18.4% | . | 16.4µM* | ? | -8.5
CC(C)(C)NC(=O)CSc1ncnc2c1cnn2-c1ccccc1 | ? | -16.5% | ? | ? | -3.0% | -10.8
Cn1cc(SCC(=O)NCc2ccc(F)cc2)c2ccccc21 | 1.2% | 0.6% | 9.8% | 10.0% | -6.4% | -17.2
CCC(C)c1ccccc1OCC(=O)NN1C(=O)c2ccccc2C1=O (stereo not drawn) | -2.8% | ? | 22.9% | -1.6% | ? | 25.2
O=C(NCCN1CCCCC1)c1ccc(I)cc1 | ? | . | . | -14.2% | . | .
Cc1ccc(Oc2c(C(N)=O)cc([N+](=O)[O-])cc2[N+](=O)[O-])cc1 | 5.17µM* | ? | ? | 5.8µM* | ? | -85.1*
CCN(C(=O)c1cc2c(=O)[nH]c3ccc(C)cc3c2s1)c1ccccc1C | 2.91µM* | ? | -8.2% | 2.59µM* | -19.7% | 81.6
COC(=O)[C@@]12C[C@@H](CC(=O)NCc3ccccc3)C(=O)N(Cc3ccccc3)C1=CCC(C)(C)C2 | ? | -20.7% | . | 20.6µM* | ? | -59.8*
CC(=O)c1c(C)[nH]c(C(=O)CN(C)CC(=O)Nc2ccccc2Cl)c1C | 20.6µM* | -15.2% | 18.3µM* | ? | -14.1% | -9.0
O=C(NCCc1csc(-c2ccc(F)cc2)n1)c1c(F)cccc1Cl | ? | . | . | 23.1µM* | . | .
COC(=O)c1ccsc1NC(=O)CN1CCN(Cc2ccc3c(c2)OCO3)CC1 | ? | -4.9% | 5.17µM* | ? | -8.0% | -4.0
CCOC(=O)c1c(C)[nH]c(/C(C)=N/O)c1C | -16.1% | -14.5% | ? | -21.2% | -6.3% | -4.7
Cc1cccc(-c2nnc(SCC(=O)N3CCOCC3)o2)c1 | -7.4% | -6.4% | ? | 3.5% | 0.5% | 4.7
COc1ccc(C(=O)C(C)OC(=O)CCN2C(=O)C3CC=CCC3C2=O)cc1 (stereo not drawn) | -17.4% | 0.1% | 1.2% | -9.5% | -2.9% | -10.9
CC(=O)N1c2ccc(S(=O)(=O)N3CCCC(C(=O)N4CCC(C)CC4)C3)cc2CC1C (stereo not drawn) | 16.4µM* | -8.2% | -8.2% | 20.6µM* | -1.6% | 10.4
CC1=C(C(=O)Nc2ccc(F)cc2)C(c2ccc(C)o2)C2=C(CC(C)(C)CC2=O)N1 (stereo not drawn) | -11.6% | 1.8% | 4.0% | -17.3% | 0.5% | -27.5
Cc1ccc(Cn2c(C(=O)O)c(CNCc3ccccc3Cl)c3ccc(C)cc32)cc1 | ? | . | . | 23.1µM* | . | .
CCN(CC)S(=O)(=O)c1ccc(-n2c(=O)c(C(C)C)c(C)n2C)cc1 | ? | 19.1% | -2.7% | -20.2% | 0.8% | 2.9
CN(C)C1CN(Cc2cn(Cc3ccc(F)cc3)nn2)S(=O)(=O)C1 (stereo not drawn) | -22.2% | 5.7% | . | -0.4% | 23.2% | 15.7
O=c1c2c3c(sc2nc(NCCO)n1CCc1ccccc1)CCCCC3 | 4.11µM* | ? | ? | 5.8µM* | -28.4% | -12.4
CC(=O)c1ccc(NC(=O)c2cccc(NC(=O)N3CCSc4ncccc43)c2)cc1 | -25.2% | . | . | -2.2% | . | .

High-throughput results as filed in PubChem.
